In PubChem BioAssay (EPA / NIEHS):
Inconclusive results are not listed. Calls of active or inactive are those of the source. Rule for the calls: active = hit-call score of the fitted dose curve at least 0.9, where 1 is the maximum; inconclusive = response in the unintended direction; inactive = score below 0.9.

Assay: TOX21_p53_BLA_p3_viability: Viability Assessment in the Tox21 HCT-116 p53 Agonism Beta-lactamase Assay, Phase 3 (AID 2283593);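 note: cells exposed to compound for 16 h before reading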
Excerpt: TOX21_p53_BLA_p3 is a cell-based, single-readout assay that uses HCT116, a human intestinal cell line, […] in a 1536-well plate.TOX21_p53_BLA_p3_viability is an assay readout measuring cellular ATP content and detected with CellTiter-Glo Luciferase-coupled ATP quantitation.TOX21_p53_BLA_p3_viability used a type of viability reporter where loss-of-signal activity can be used to understand changes in the cell viability. Furthermore, this assay endpoint can be referred to as a secondary readout, because this assay has produced multiple assay endpoints where this one serves a viability function. To generalize the intended target to other relatable targets, this assay endpoint is annotated to the cell cycle intended target family, where the subfamily is cytotoxicity.
Thawing Method: Place 14 mL of pre-warmed thaw medium into a 15 mL of conical tub. Remove the vial of cells to be thawed from liquid nitrogen and thaw rapidly by placing at 37C in a water bath with gentle agitation for 1-2 minutes. Decontaminate the vial by wiping with 70% ethanol before opening in a biological safety cabinet. Transfer the vial contents drop-wise into 14 mL of thaw medium in a sterile 15-mL conical tub. Centrifuge cells at 900 rpm for 4 minutes and resuspend in thaw medium. Transfer contents to the T75 tissue culture flask containing Thaw Medium and place flask in a humidified 37C/5% CO2 incubator. Switch to growth medium at first passage.Propagation Method: Aspirate medium, rinse once in DPBS, add 0.25% Trypsin/EDTA and swirl to coat the cell evenly. Add an equal volume of Growth Medium to inactivate Trypsin after 2-3 minutes incubation at 37C. Centrifuge cells at 900 rpm for 4 minutes and resuspend in growth medium. Cell should be passage or fed at least twice a week.Assay Protocol: Harvest cells from culture in growth medium and resuspend in assay medium. 2.2 Dispense 4000 cells/5 uL/well into 1536-well black/clear bottom plates using a Multidrop dispenser. After the cells were incubated at 37C for 5 hours, 23 nL of compounds dissolved in DMSO were transferred to the assay plate by a PinTool resulting in a 217-fold dilution. Incubate the plates for 16 hours at 37C, 5% CO2. Add 1 uL of 6X LiveBLAzer FRET B/G (CCF4-AM) Substrate Mixture to each well using a BioRAPTR dispenser and incubate the plates at room temperature for 2 hours. Measure fluorescence intensity at 460 and 530 nm emission and 405 nm excitation by an Envision detector. Data is expressed as the ratio of 460nm/530nm emissions. Add 4 uL of Cell-titer Glo to each well using BioRAPTR and incubate the plates at room temperature for […]. For cell viability readout that measures cytotoxicity, 4 ul/well of CellTiter-Glo reagent was added into the assay plates using a Flying Reagent Dispenser. After 30 min incubation at room temperature, the luminescence intensity in the plates was measured using a ViewLux plate reader.
In the case of `CCCN`, the outcome is reported as “inactive”. For `O=C1c2ccccc2C(=O)c2ccccc21`, the outcome was “inactive”. With `CC(=O)CC(c1ccc(Cl)cc1)c1c(O)c2ccccc2oc1=O` (stereo not given) the outcome was “inactive”. For `CC=Cc1ccc2c(c1)OCO2`, the outcome was “inactive”. For `O=[N+]([O-])c1ccc(CBr)cc1`, the outcome was “inactive”. With `C[C@H]1CC[C@]2(NC1)O[C@H]1C[C@H]3[C@@H]4CC[C@H]5C[C@@H](O)CC[C@]5(C)[C@H]4CC[C@]3(C)[C@H]1[C@@H]2C` the outcome was “inactive”. With `CCc1cc(OC)c(C[C@@H](C)N)cc1OC` the outcome was “inactive”. For `CO[C@]12CC[C@@]3(C[C@@H]1[C@](C)(O)C(C)(C)C)[C@H]1Cc4ccc(O)c5c4[C@@]3(CCN1CC1CC1)[C@H]2O5`, the AC50 was 70.3 µM (active). For `O=C(O)c1ccccn1`, the outcome was “inactive”. For `Cc1ccc(Cl)c(O)c1`, the outcome was “inactive”. In the case of `CC(C)NCC(O)c1ccc([N+](=O)[O-])cc1` (stereo not given), the outcome is reported as “inactive”. With `CC(=O)OCC(=O)[C@H]1CC[C@H]2[C@@H]3CC[C@H]4C[C@H](O)CC[C@]4(C)[C@H]3C(=O)C[C@]12C` the outcome was “inactive”. In the case of `COc1ccc(CN2CCNCC2)c(OC)c1OC`, the outcome is reported as “inactive”. For `CC1CCCC1.[C-]#[O+].[C-]#[O+].[C-]#[O+].[Mn]`, the outcome was “inactive”. In the case of `CC(N)=S`, the outcome is reported as “inactive”. With `CC(C)OC(=O)C(O)(c1ccc(Cl)cc1)c1ccc(Cl)cc1` the outcome was “inactive”. With `O=c1c2ccccc2[se]n1-c1ccccc1` the outcome was “inactive”. In the case of `Cc1ccc2ccccc2c1`, the outcome is reported as “inactive”. For `CN1CCC(O)(c2ccc(F)cc2)C(C(=O)c2ccc(F)cc2)C1` (stereo not given), the outcome was “inactive”. With `NNC(=O)c1ccccc1` the outcome was “inactive”. In the case of `CC1(C)C(=O)NC(=O)NC1=O`, the outcome is reported as “inactive”. With `ClCC(Cl)Cl` the outcome was “inactive”. With `COC1=CC(=O)O[C@@H](/C=C/c2ccccc2)C1` the outcome was “inactive”. For `CCN(CC)CCO[C@H]1CC[C@@]2(C)C(=CC[C@@H]3[C@@H]2CC[C@]2(C)C(=O)CC[C@@H]32)C1`, the outcome was “inactive”. With `CC(=O)O[C@H]1CC[C@@]2(C)C(=CC[C@@H]3[C@@H]2CC[C@]2(C)C(=O)CC[C@@H]32)C1` the outcome was “inactive”. For `O=C(Cl)/C=C/C(=O)Cl`, the outcome was “inactive”. In the case of `c1ccc(C2CC2)c(OCC2=NCCN2)c1`, the outcome is reported as “inactive”. For `CC1CCC(C(C)C)C(OC(=O)c2ccccc2N)C1` (stereo not given), the AC50 was 23 µM (active). For `C[N+](C)(C)CCCl`, the outcome was “inactive”. With `COC(=O)[C@H]1[C@@H](OC(=O)c2ccccc2)C[C@@H]2CC[C@H]1N2C` the outcome was “inactive”. In the case of `CCOC(=O)C1OC1(C)c1ccccc1` (stereo not given), the outcome is reported as “inactive”. In the case of `O=C1C=C2C=C[C@@H]3C[C@@]2(O1)[C@H]1CCCCN31`, the outcome is reported as “inactive”. For `CCCC[N+]1(C)[C@@H]2CC(OC(=O)[C@H](CO)c3ccccc3)C[C@H]1[C@@H]1O[C@@H]12` (stereo not given in full), the outcome was “inactive”. In the case of `CCC1(C)CC(=O)NC(=O)C1`, the outcome is reported as “inactive”. With `CCOC(=O)COc1ccc(Cl)cc1Cl` the outcome was “inactive”. In the case of `O=C(O)COc1ccccc1`, the outcome is reported as “inactive”. In the case of `CC=CCC#N`, the outcome is reported as “inactive”. With `CC(C)CCC(=O)O[C@H]1CC[C@H]2[C@@H]3CCC4=CC(=O)CC[C@]4(C)[C@H]3CC[C@]12C` the outcome was “inactive”. With `OC(O)C(Cl)(Cl)Cl` the outcome was “inactive”. For `C[N+]1(C)[C@@H]2CC[C@H]1CC(OC(=O)c1c[nH]c3ccccc13)C2` (stereo not given in full), the outcome was “inactive”.
